Source: PubChem BioAssay (National Center for Advancing Translational Sciences (NCATS))
Sampled rows, rich in hits. Any-hit rate of the full collection: about 3.8%.
MBNL1 CUG block = inhibitors of human MBNL1 binding to CUG repeat RNA. Q9NR56. TR-FRET MBNL1-His/biotin-(CUG)12 binding, 665/545 ratio. Potency, µM (titrated, usually from 57.5 µM), for inactives: top-dose activity change, negative = inhibition, most hits filed as inhibitors. hit rate 0.036% among 280,000. AID 2675; active = well fitted inhibition curve with a large enough effect in the signal ratio, with a control signal flat, not every such curve was filed as active; inconclusive = small, poorly fitted or top-dose-only effect, or effect the other way, or a change in a side signal; inactive = no such curve, though single readings can be large or run the other way; the % refers to the signal ratio; also: potency is read from the fitted curve at half-maximal effect; % is scaled to controls: 0 for no effect and ±100 for the full control effect
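His-tagged MBNL1 binding to biotinylated (CUG)12 RNA was measured by TR-FRET using terbium anti-His antibody (0.055 ng/ul final) and streptavidin-XL665 (5 nM final). Compounds were titrated 92 nM to 58 uM; 60 min at room temperature.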
hERG WT inh = inhibitors of human wildtype KCNH2 potassium channel; Q12809; U2OS, BacMam KCNH2, thallium flux FluxOr; active compounds read low; activity change, % at 1.84 µM; hit rate 0.37% among 340,000;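 active = maximum activity change below -70%; inconclusive = maximum activity change between -70% and -50%; inactive = maximum activity change above -50%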; also: % is scaled to controls: 0 for no effect and ±100 for the full control effect
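U2OS cells transduced with wild-type KCNH2 virus are loaded with FluxOr dye for 45 min, and thallium flux is measured in kinetic reads before and after stimulation buffer. Rate constants are normalized to DMSO controls.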
PLK1 PBD block = PLK1 (human) polo-box domain binding inhibition | P53350 | Plk1 PBD binding of FITC phosphopeptide, fluorescence polarization | Potency, µM, without a hit: max response, negative = inhibition, most hits filed as inhibitors | hit rate 2.8% among 360,000 | AID 720504; also: potency is read from the fitted curve at half-maximal effect; series mostly up to about 57 µM; % is scaled to controls: 0 for no effect and ±100 for the full control effect; nearly all actives have a fitted effect of over 65% in size
Target sequence (P53350 whole entry, looked up, the tested form may be a part): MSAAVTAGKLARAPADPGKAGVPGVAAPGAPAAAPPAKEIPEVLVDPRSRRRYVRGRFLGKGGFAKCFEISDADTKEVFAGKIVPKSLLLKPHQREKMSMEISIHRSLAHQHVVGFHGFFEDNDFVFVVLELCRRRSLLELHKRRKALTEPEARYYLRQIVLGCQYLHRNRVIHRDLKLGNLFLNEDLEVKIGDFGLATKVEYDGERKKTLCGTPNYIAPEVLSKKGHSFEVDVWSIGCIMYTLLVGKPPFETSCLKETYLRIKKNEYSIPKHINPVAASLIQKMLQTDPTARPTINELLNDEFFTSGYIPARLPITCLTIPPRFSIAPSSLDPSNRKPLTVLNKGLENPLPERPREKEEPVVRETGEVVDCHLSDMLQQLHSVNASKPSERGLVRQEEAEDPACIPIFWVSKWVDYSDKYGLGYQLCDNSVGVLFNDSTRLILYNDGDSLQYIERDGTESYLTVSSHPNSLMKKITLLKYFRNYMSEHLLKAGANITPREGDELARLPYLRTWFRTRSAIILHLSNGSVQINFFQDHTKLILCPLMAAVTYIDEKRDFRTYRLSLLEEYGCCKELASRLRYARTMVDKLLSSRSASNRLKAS
KCNH2 3.1 inh = KCNH2 3.1 (human) potassium channel inhibition. activity change, % (tested at about 1.8 µM). hit rate 0.95% among 340,000. AID 720553. U2OS KCNH2 3.1, thallium flux FluxOr; active compounds read low;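 active = maximum activity change below -70%; inconclusive = maximum activity change from -70% to -50%; inactive = maximum activity change above -50%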;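 also: thallium influx rate constant from kinetic fluorescence after stimulation buffer; % is scaled to controls: 0 for no effect and ±100 for the full control effect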
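Thallium flux via FluxOr fluorescence (Red40 quencher, 45 min loading) in U2OS cells virally expressing the KCNH2 3.1 isoform (1.77 x 10^8 /mL virus, overnight at 37 C). Rate constants from 2-min kinetic reads post-stimulation, normalised to positive and negative controls.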
VDR inh = inhibitors of human vitamin D receptor; P11473; VDR-SRC2-3 peptide fluorescence polarization, 2 h; Potency, µM, for the others: max response, negative = inhibition, actives largely listed as inhibitors; hit rate 0.93% among 400,000; AID 504847; also: potency is read from the fitted curve at half-maximal effect; % is scaled to controls: 0 for no effect and ±100 for the full control effect
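FP read-out; VDR + SRC2-3 coactivator peptide; 23 nl compound by pintool; 2 h RT incubation; reagents held at 4 deg C, protected from light.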
CBFb-RUNX1 inh = inhibitors of human CBF-beta and RUNX1 interaction. AID 1477. Potency, µM (doses to about 59.8 µM), without a hit: at the top dose activity, negative = inhibition, actives largely listed as inhibitors. AlphaScreen CBFb-His/RUNX1-biotin binding, biochemical. Q01196+Q13951. 230,000 tested, under 10 active; also: % of control where 0% means no effect
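Compounds were screened at multiple concentrations against a preformed CBF-beta(His)/RUNX1(biotin) complex (30 nM of each) for 15 min at room temperature, followed by 90 min with nickel and streptavidin beads and AlphaScreen reading.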
* = called active by the depositor; ? = inconclusive; / = no result given; ! = not confirmed by another sample; [ ] = remark or other dose. Unless noted, calls follow the shape of the dose curve; as a rule, active = well fitted curve in the direction sought with a large enough effect; inconclusive = small, poorly fitted or top-dose-only effect, or another doubt; inactive = no such curve, though single readings can be large; an effect the other way counts as inactive or inconclusive.

SMILES	MBNL1 CUG block	hERG WT inh	PLK1 PBD block	KCNH2 3.1 inh	VDR inh	CBFb-RUNX1 inh
Cc1cnc(C=NNC(N)=S)c2cccc(N)c12	/	-1.2	23.8µM*	6.6	?	/
CCCC1=NN2C(=N)/C(=C\c3ccc(SCc4ccco4)o3)C(=O)N=C2S1	15.0%	4.3	23.8µM*	3.6	1.7%	/
Cc1cc(NC(=O)CSc2nc(N)c(NC(=O)c3ccccc3)c(=O)[nH]2)no1	-5.1%	12.1	-15.0%	-13.8	-4.7%	13.8%
COc1ccc(C2Nc3ccccc3C(=O)N2c2cccc3ccccc23)cc1COc1c(C)cccc1C (centres undefined)	/	/	/	/	-1.1%	/
Cc1cc(Cl)ccc1NC(=O)CN1C(=O)CSc2ccc(S(=O)(=O)N(C)C)cc21	/	/	/	/	11.3%	/
c1coc(CNc2nc(N3CCCCC3)nc3ccccc23)c1	1.4%	13.8	-5.8%	-18.0	6.4%	6.7%
Cc1ccc(NS(=O)(=O)c2cc(NC(=O)c3ccc4c(c3)NC(=O)CS4)ccc2Cl)c(C)c1	-4.1%	-0.1	5.97µM*	3.6	-22.9%	-20.7%
Cc1ccc(-c2nnn(CC(=O)N(Cc3ccc(F)cc3)C(C(=O)NC3CCCC3)c3ccncc3)n2)o1 (centres undefined)	?	8.7	-2.5%	-3.7	8.0%	10.3%
Cc1[nH][nH]c(=O)c1C(c1ccc(-c2ccc(Cl)cc2Cl)o1)c1c(C)[nH][nH]c1=O	-6.6%	/	/	/	/	-20.7%
CC(CCc1ccccc1)NC(=O)Cc1ccc([N+](=O)[O-])cc1 (centres undefined)	?	-18.3	29.9µM*	-3.1	?	-11.0%
Cc1cccc(C(=O)Nc2cccnc2Cl)c1	-8.0%	-1.5	8.44µM*	0.4	-8.8%	/
CCN(CC)c1ccc(NS(=O)(=O)c2ccc3c(c2)CCCN3C(C)=O)c(C)c1	/	/	/	/	-1.8%	/
CSc1nc(=S)cc(C)[nH]1	/	-2.5	15µM*	15.4	50.1µM*	5.9%
N#Cc1cccc(-c2nc(Nc3ccccc3)c3ccccc3n2)c1	/	/	/	/	-3.8%	/
CCOC(=O)COc1ccc(/C=C2/C(=O)NN(c3ccc(F)cc3)C2=O)cc1OC	-0.6%	-12.5	26.7µM*	-11.6	-21.9%	/
O=C(NC(CC(=O)N1CCN(c2ccc([N+](=O)[O-])cc2)CC1)c1ccccc1)c1ccccc1Cl (centres undefined)	?	-117.0*	-4.6%	-106.8*	-1.9%	-4.7%
CC(C)C(=O)c1ccc(O)c(O)c1	/	1.5	-9.8%	-84.8*	-9.7%	-1.1%
O=C(CSC1=NCCS1)NCc1ccco1	3.4%	-13.6	2.99µM*	-5.8	20µM*	3.5%
COc1ccc(NC(=O)CSc2nc3c(oc4ccccc43)c(=O)n2-c2ccccc2)cc1OC	/	/	/	/	-26.8%	/
COc1ccc(-c2[nH]ncc2CN2CCC(C(=O)c3ccc(F)cc3)CC2)cc1	-3.7%	-34.4	-5.2%	-93.5*	0.4%	11.6%
O=C(CCCC(=O)c1ccccc1)NCc1ccccc1	2.2%	1.3	?	-5.3	-20.6%	/
CC(=O)NCCNc1ncnc2ccc(-c3ccccc3C)cc12	/	/	/	/	44.7µM*	/
Cc1cc(=O)[nH]c(N/N=C/C2=C(N3CCOCC3)C(=C\c3ccc(Cl)cc3)/CC2)n1	3.4%	-10.3	?	5.2	89.1µM*	-3.5%
O=C(O)CC1S/C(=N/N=C/c2ccc(-c3ccccc3[N+](=O)[O-])o2)NC1=O (centres undefined)	?	0.1	-20.0%	-11.2	79.4µM*	-12.4%
Cc1ccccc1CNC(=O)C(=O)NCCC1CCCCN1S(=O)(=O)c1cccs1 (centres undefined)	/	-144.3*	-8.1%	-166.3*	-28.3%	/
SMILES	MBNL1 CUG block	hERG WT inh	PLK1 PBD block	KCNH2 3.1 inh	VDR inh	CBFb-RUNX1 inh
CCn1c(C(=O)N2CCCC(C(=O)NCCCc3ccccc3)C2)cc2sccc21 (centres undefined)	0.4%	-9.7	2.0%	-3.2	-11.0%	-4.8%
Cc1ccc2nc(C)c(C(=O)N/N=C/c3cccs3)cc2c1	/	-1.7	-2.2%	-149.2*	-11.0%	-1.5%
COc1ccc(/C=C/C(=O)NC(=S)Nc2ccc(S(=O)(=O)Nc3cc(OC)ncn3)cc2)cc1	2.3%	-29.3	?	-3.1	6.8%	-2.2%
O=C(O)COc1ccc(Cl)cc1C1CCCCC1	/	4.7	-0.2%	7.9	-11.0%	/
COc1ccc(N2C(=O)c3ccccc3NC23CCCC3)cc1	/	-3.8	-9.0%	10.7	-6.2%	2.8%
O=C1NC2CCCCC2C(=O)N1OS(=O)(=O)c1ccccc1 (centres undefined)	/	-3.8	0.752µM*	-1.7	15.8µM*	/
O=C1/C(=C\c2ccc(O)c(O)c2)C(c2ccccc2)=NN1c1ccccc1	5.6%	5.1	15µM*	1.4	-23.8%	?
COc1ccc(C2Nc3ccccc3C(=O)N2NS(C)(=O)=O)c(OC)c1 (centres undefined)	2.0%	2.9	21.2µM*	10.7	?	/
Cc1ccc2c(c1)-c1c(ssc1=S)C(C)(C)N2C(=O)CSC1=NCCS1	33.5%	-13.9	-2.2%	5.3	3.2%	?
COc1ccc(CNC(N)=O)cc1	/	3.3	-2.5%	7.8	23.4%	/
COc1ccc(CNC(=O)CN(c2ccccc2)S(=O)(=O)N(C)C)cc1	-7.3%	-6.5	-8.8%	21.7	89.1µM*!	0.1%
CCOC(=O)c1c(C)oc2nc(C)nc(NCc3cccc(OC)c3)c12	/	/	/	/	4.6%	/
COCc1ccc(CN2CCCC(C(=O)Nc3ccc(-c4cccc(OC)c4)cc3)C2)o1 (centres undefined)	0.8%	-2.3	-9.1%	-13.9	-3.8%	/
COc1cc(C(=O)O[C@@H]2CC3CC[C@]2(C)C3(C)C)ccc1O	/	/	/	/	-0.3%	4.5%
N#C/C(=C/c1ccc(N2CCOCC2)o1)c1nc2ccccc2[nH]1	?	-19.2	100.6%	-24.9	-22.6%	-13.3%
Cc1ccc(/C=N/NC(=O)Cn2nc(C)c([N+](=O)[O-])c2C)o1	7.3%	-3.3	-4.2%	-7.6	19.8%	5.3%
CN(C)c1nc(NCc2ccccc2)nc(N/N=C/c2cccc(Br)c2)n1	6.5%	-2.8	11.9µM*	-48.7	?	-14.8%
c1ccc(-c2ccc(OCCCNC3CCCC3)cc2)cc1	-1.7%	-10.3	?	-92.1*	1.0%	3.8%
O=C(C1=C[C@@H](c2ccc(C(F)(F)F)cc2)C[C@@H](OCCCCO)O1)N1CCN(Cc2ccccc2)CC1	9.2%	1.1	-10.4%	-123.2*	9.3%	8.6%
OC(CNCc1ccco1)Cn1c2ccc(Br)cc2c2cc(Br)ccc21 (centres undefined)	2.2%	-97.9*	-5.6%	-100.2*	-2.1%	4.8%
[S-]C(=Nc1ccc(Cl)cc1)N[n+]1ccccc1	?	1.1	16.8µM*	3.3	?	-4.6%
Cc1ccc(-c2nnn(CC(=O)N(CCO)C(C(=O)NC3CCCCC3)c3ccncc3)n2)o1 (centres undefined)	-5.8%	-1.7	33.6µM*	6.6	-17.3%	-1.1%
CCOCCCNC(=O)C1CCN(C(=O)c2cc3sccc3n2C)CC1	/	/	/	/	1.0%	/
Cc1ccccc1CN1C(=O)C(O)(CC(=O)c2ccccc2)c2cc(Cl)ccc21 (centres undefined)	/	/	/	/	8.4%	/
CCOCc1[nH]c(=S)[nH]c(=O)c1Cc1ccc(OCC)cc1	4.1%	-11.6	26.7µM*	-15.2	-16.3%	2.3%
Cc1ccc(NC(=O)c2cc(-n3cnnc3)ccc2Cl)cc1	12.2%	-24.4	-1.2%	0.7	6.6%	?
O=S(=O)(c1ccccc1C(F)(F)F)N1CCN(c2nc(-c3cccs3)nc3ccccc23)CC1	/	/	/	/	1.8%	/
Cc1ccnc(NC(c2ccsc2)c2ccc3ccc(C)nc3c2O)c1 (centres undefined)	7.7%	1.5	2.99µM*	-10.5	39.8µM*	-22.8%
O=C(/C=C/c1cccs1)NC1CCS(=O)(=O)C1 (centres undefined)	25.3%	-2.8	26.7µM*	6.6	89.1µM*	10.9%
CCSC(=O)N=Nc1ccc(O)cc1	/	-6.6	26.7µM*	-2.7	?	/
